In PubChem BioAssay (NCI) one finds growth data, which are given here for 14 compounds.

About 83,000 compounds went through this panel and 20% of them were active in at least one assay; those are over-represented in the sample as a whole.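 Values shown are percent growth following 48 h exposure of cells in 96-well plates to a single concentration of compound; below 10 was considered active.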 Values without a mark were called inactive. Active and inactive are the calls of the source.

Some test systems named below: RPMI-8226 leukemia; OVCAR-8 ovarian; OVCAR-4 ovarian; SK-OV-3 ovarian; IGROV1 ovarian; OVCAR-3 ovarian; HS 578T breast; NCI/ADR-RES ovarian; T-47D breast.
What all share (assay): NCI-60 one-dose screen, 48 h (100 = growth as untreated, 0 = no growth, -100 = all killed)
Conditions in all cases: 10 µM unless noted

On to `COc1ccc([C@H]2[C@@H](F)C(=O)N2c2cc(OC)c(OC)c(OC)c2)cc1F`, for which the growth with RPMI-8226 leukemia was 15.3%; in the assay with OVCAR-8 ovarian, 13.7%; in the assay with OVCAR-4 ovarian, 54.9%; in the assay with SK-OV-3 ovarian it was 33.4%; in the assay on IGROV1 ovarian it was 31.9%; with OVCAR-3 ovarian, -4.18% (active). Moreover, the growth in the assay with HS 578T breast was 25.5%; in the assay on NCI/ADR-RES ovarian it was 8.4% (active); with T-47D breast, 74.9%.
As for `CCOC(=O)c1cnn(-c2nc(-c3ccc(F)cc3)c(C#N)c(N3CCOCC3)n2)c1N`, the growth is 103% with RPMI-8226 leukemia; 100% in the assay on OVCAR-8 ovarian; 101% in the assay on OVCAR-4 ovarian; 101% in the assay with SK-OV-3 ovarian; 102% with IGROV1 ovarian; 113% in the assay with OVCAR-3 ovarian. The growth is 103% with HS 578T breast, 96.7% with NCI/ADR-RES ovarian and 83.9% in the assay with T-47D breast.
Take `N#CC1C(c2ccc(Cl)cc2)=Nc2c(c(-c3ccccc3)nn2-c2ccccc2)C12C(=O)Nc1ccc(Cl)cc12` (stereo unspecified): the growth in the assay on RPMI-8226 leukemia was 24.7%; in the assay with OVCAR-8 ovarian, 64.6%; in the assay on OVCAR-4 ovarian, 34.4%; in the assay with SK-OV-3 ovarian it was 68.6%; in the assay with IGROV1 ovarian, 42.1%; with OVCAR-3 ovarian it was 49.7%. Further, the growth with HS 578T breast is 51.4%; in the assay with NCI/ADR-RES ovarian, 67.6%; in the assay on T-47D breast, 46.7%.
`CC(=O)O[C@@H]1C[C@]2(C)[C@H]3[C@H](O)C[C@@H]4C5=CC(C)(C)CC[C@]5(C)CC[C@@]4(C)[C@]3(C)CC[C@H]2C(C)(C)[C@H]1O`: the growth with RPMI-8226 leukemia was 124%; with OVCAR-8 ovarian, 104%; in the assay on OVCAR-4 ovarian, 106%; in the assay on SK-OV-3 ovarian it was 107%; with IGROV1 ovarian, 106%; with OVCAR-3 ovarian it was 101%. Moreover, the results for the growth in the assay on HS 578T breast, in the assay with NCI/ADR-RES ovarian and with T-47D breast were 99.1%, 104% and 82.3%, respectively.
As to `C#CCOC(=O)[C@]1(C)CCC[C@]2(C)[C@H]3C[C@H]4C(C(C)C)=C[C@]3(CC[C@H]21)[C@@H]1C(=O)CCC(=O)[C@@H]14`, the growth was 67.9% in the assay on RPMI-8226 leukemia; 90.5% in the assay with OVCAR-8 ovarian; 73.9% in the assay with OVCAR-4 ovarian; 78.9% in the assay on SK-OV-3 ovarian; 78.3% in the assay on IGROV1 ovarian; 95% with OVCAR-3 ovarian. The growth is 80.8% in the assay on HS 578T breast, 81.5% in the assay with NCI/ADR-RES ovarian and 66.7% in the assay with T-47D breast.
As for `C[C@H]1[C@H](C)CC[C@]2(C(=O)OCCOCCOCC[P+](c3ccccc3)(c3ccccc3)c3ccccc3)CC[C@]3(C)C(=CC[C@@H]4[C@@]5(C)CC[C@H](OC(=O)C(Cl)Cl)C(C)(C)[C@@H]5CC[C@]43C)[C@H]12`, the growth was 0.348% (active) in the assay on RPMI-8226 leukemia; 11% in the assay with OVCAR-8 ovarian; 6.72% (active) with OVCAR-4 ovarian; -0.459% (active) with SK-OV-3 ovarian; 15.1% in the assay on IGROV1 ovarian; 16.1% in the assay on OVCAR-3 ovarian. For the same compound, the growth in the assay on HS 578T breast is 38.4%; with NCI/ADR-RES ovarian it was 69%; with T-47D breast, 21.8%.
For the compound `c1ccc(-c2n(Cc3ccc4ccccc4n3)cc[n+]2Cc2ccc3ccccc3c2)cc1`, the growth in the assay on RPMI-8226 leukemia was -2.59% (active); in the assay on OVCAR-8 ovarian, 3.17% (active); with OVCAR-4 ovarian it was 14.3%; with SK-OV-3 ovarian, -12.4% (active); in the assay on IGROV1 ovarian it was -15.4% (active); in the assay on OVCAR-3 ovarian, 6.21% (active). The growth in the assay on HS 578T breast was 15.1%; in the assay on NCI/ADR-RES ovarian, 96%; with T-47D breast it was -14.7% (active).
As to `COc1ccc(-c2cn(-c3ccc(Cl)cc3)c(=S)[nH]2)cc1OC`, the growth is 12.9% with RPMI-8226 leukemia; 53% in the assay with OVCAR-8 ovarian; 86.8% in the assay on OVCAR-4 ovarian; 79.3% in the assay with SK-OV-3 ovarian; 49.4% in the assay with IGROV1 ovarian; 88.4% in the assay with OVCAR-3 ovarian. In addition, the figures for the growth in the assay with HS 578T breast, in the assay on NCI/ADR-RES ovarian and with T-47D breast were 100%, 37% and 68.1%, respectively.
For the compound `C#C[C@@]1(O)[C@@H](CO)O[C@@H](n2cc(-c3ccco3)c3c(N)ncnc32)[C@@H]1O`, the growth was 80.3% in the assay with RPMI-8226 leukemia; 65.9% in the assay with OVCAR-8 ovarian; 61.2% in the assay on OVCAR-4 ovarian; 26.3% with SK-OV-3 ovarian; -11.6% (active) with IGROV1 ovarian; 80.3% in the assay on OVCAR-3 ovarian. In addition, the figures for the growth in the assay with HS 578T breast, with NCI/ADR-RES ovarian and in the assay with T-47D breast were 49.8%, 61.7% and -17.2% (active), respectively.
Take `COc1cc(NC(=O)c2cc(O)c(C/C=C(\C)CCC=C(C)C)c(O)c2)cc2c1O[C@]1(C)CC[C@@H](O)C(C)(C)[C@H]1C2`: the growth is -30% (active) in the assay on RPMI-8226 leukemia; 23.5% in the assay on OVCAR-8 ovarian; 29.6% with OVCAR-4 ovarian; 26.9% in the assay on SK-OV-3 ovarian; 20% in the assay on IGROV1 ovarian; -12.1% (active) with OVCAR-3 ovarian. The growth in the assay with HS 578T breast is 18.4%; in the assay on NCI/ADR-RES ovarian it was 65%; in the assay with T-47D breast, 18%.
Regarding `COc1ccc(-n2nc(C(=O)NCC(=O)O)nc2-c2ccccc2)cc1`, the growth in the assay with RPMI-8226 leukemia is 112%; in the assay with OVCAR-8 ovarian, 111%; in the assay on OVCAR-4 ovarian, 111%; in the assay on SK-OV-3 ovarian it was 111%; in the assay with IGROV1 ovarian it was 105%; in the assay on OVCAR-3 ovarian it was 116%. Also, the growth is 115% with HS 578T breast, 118% in the assay with NCI/ADR-RES ovarian and 104% in the assay with T-47D breast.
With `N#Cc1c(-c2ccc(F)cc2)nc(N/N=C/c2c[nH]c3ccccc23)nc1N1CCOCC1`, the growth is 33.5% with RPMI-8226 leukemia; 58% in the assay with OVCAR-8 ovarian; 80.4% in the assay with OVCAR-4 ovarian; 92.6% with SK-OV-3 ovarian; 65.1% with IGROV1 ovarian; 65.9% with OVCAR-3 ovarian. Further, the figures for the growth with HS 578T breast, in the assay with NCI/ADR-RES ovarian and in the assay on T-47D breast were 34.4%, 61% and 76.4%, respectively.
On to `O=c1c2ccccc2oc2ccc(OCCCCCCN3CCCCCC3)cc12`, for which the growth is 13.3% with RPMI-8226 leukemia; 50.3% with OVCAR-8 ovarian; 46.6% in the assay on OVCAR-4 ovarian; 72.4% in the assay with SK-OV-3 ovarian; 46.2% with IGROV1 ovarian; 59.8% with OVCAR-3 ovarian. The growth is 81.9% with HS 578T breast, 54.2% with NCI/ADR-RES ovarian and 21.5% in the assay with T-47D breast.
For `CCOC(=O)/C=C1\SC(=Nc2ccc(C#N)cc2)N(CCN2C(=O)/C(=C/C(=O)OCC)SC2=Nc2ccc(C#N)cc2)C1=O`, the growth with RPMI-8226 leukemia is -26.8% (active); with OVCAR-8 ovarian, 5.38% (active); with OVCAR-4 ovarian it was 50.8%; in the assay with SK-OV-3 ovarian, 85.4%; with IGROV1 ovarian, 23.7%; in the assay on OVCAR-3 ovarian, 7.13% (active). For the same compound, the results for the growth in the assay on HS 578T breast, with NCI/ADR-RES ovarian and in the assay on T-47D breast were 63.7%, 43.7% and 21.1%, respectively.
